# Screens deposited in PubChem BioAssay by National Center for Advancing Translational Sciences (NCATS).
# A selection: hits, their analogues and other compounds. The true share with any hit is near 4%.
# D1 PAM: potentiators of human D1 dopamine receptor | potentiation, % at 10 µM | P21728 | HEK293 TREx D1 cells, calcium flux, dopamine EC20 potentiation | AID 504651 | 360,000 tested, 0.036% active; in the data active = potentiation above about 30%; note: 0% is about no effect
# Target sequence (P21728 whole entry, looked up): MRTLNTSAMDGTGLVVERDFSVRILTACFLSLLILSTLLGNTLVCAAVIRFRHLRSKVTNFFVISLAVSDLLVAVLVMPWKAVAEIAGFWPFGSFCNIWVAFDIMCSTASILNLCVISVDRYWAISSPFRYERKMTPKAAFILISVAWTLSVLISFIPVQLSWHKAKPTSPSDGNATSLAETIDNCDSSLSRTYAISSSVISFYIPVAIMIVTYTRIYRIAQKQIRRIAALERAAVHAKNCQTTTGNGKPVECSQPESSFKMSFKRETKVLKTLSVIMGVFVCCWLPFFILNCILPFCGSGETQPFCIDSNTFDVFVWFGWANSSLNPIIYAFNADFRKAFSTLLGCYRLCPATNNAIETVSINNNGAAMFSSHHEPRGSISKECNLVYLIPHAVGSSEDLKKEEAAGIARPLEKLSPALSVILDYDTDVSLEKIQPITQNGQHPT
# D1 agonist: activates the human D1 dopamine receptor. HEK293 T-REx D1 cells, calcium flux, agonist mode. activation, % at 2 µM. 360,000 tested, 1% active. AID 504660; note: 0% is about no effect
#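 Agonism was scored from calcium flux recorded over 180 s (1 read/s) after pintool compound addition, following a 10-cycle baseline. Cells were inducible force-coupled HEK293 TREx D1, plated overnight at 30 C and loaded with no-wash calcium dye.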
# GRP78 ERSR act: induces the endoplasmic reticulum stress response in human glioma cells; 420,000 tested, 0.02% active; U87-MG GRP78 promoter luciferase reporter, 16 h; Potency, µM, for the others: top-dose activation, actives largely listed as activators; active = well fitted activation curve with a large enough effect; note: potency is the fitted concentration of half-maximal effect; series mostly up to about 76 µM; % of control where 0% means no effect; nearly all actives have a fitted effect of over 35% in size
#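 ERSR induction read as luciferase luminescence (Bright-Glo, 10 min at room temperature) in stably transfected human U87-MG glioma cells exposed to compounds for 16 h, using GRP78 as sensor.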
# TRHR ag: agonists of human TRH receptor; 360,000 tested, 0.18% active; activation, % at 2 µM; TRHR cells, calcium flux fluo-8, FDSS agonist mode; AID 493084; note: 0% is about no effect
#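 Agonist-mode FDSS calcium read (Ex 480/Em 530, 1 s cycles) in 1536-well TRHR cells with fluo-8 dye, after 10-cycle baseline and 23 nL compound addition; TRH at EC20 (10 nM final) added afterwards for the enhancer phase.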
# TRHR enhancer: allosteric enhancers of human TRH receptor; 360,000 tested, 0.66% active; TRHR cells, fluo-8 calcium fluorescence, EC20 TRH enhancement; enhancement, % at 2 µM; in the data active = enhancement above about 30%; note: 0% is about no effect
#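 Enhancer read-out: after compound pinning and an initial kinetic agonist-mode read, an EC20 of TRH (10 nM final) was injected and fluo-8 calcium signal (Ex 480/Em 530) followed at 1 s/cycle for 100 cycles in TRHR-expressing cells.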
# D1 antag: blocks dopamine activation of the human D1 receptor; P21728; HEK293 TREx D1 cells, calcium flux, dopamine EC80; stronger effect = lower value; activity change, negative = inhibition, % at 10 µM; 360,000 tested, 3.2% active; in the data active = activity change below about -30%; note: % is set by controls: 0 for no effect and ±100 for the full control effect
#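 Kinetic fluorescence of a calcium dye serves as the read-out. D1-expressing Hek293 Trex cells, induced overnight at 30 C, are exposed to compound for 180 s before an EC80 dopamine addition, then read 180 s further.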
# * hit, by the source's call; ? = inconclusive; . = no result shown; ! = repeats disagree. Cut-off read from the data, not from the text of the source, unless noted: active = activation above about 30%; inactive = the rest.
SMILES,D1 PAM,D1 agonist,GRP78 ERSR act,TRHR ag,TRHR enhancer,D1 antag
CC(=O)Nc1cc(S(=O)(=O)Nc2cccc(C)c2)c(C)cc1C,1.4,1.7,-4.0%,0.4,15.8,6.4
COc1ccc(-c2noc(CNS(=O)(=O)c3ccc(NC(C)=O)cc3)n2)cc1,4.7,3.2,-1.9%,0.3,2.6,12.7
CCOC(=O)c1c(S(=O)(=O)NCC(=O)N2CCN(c3ccccc3OC)CC2)c(C)n(C)c1C,3.0,0.4,-2.4%,-0.5,-1.5,-32.2*!
CCc1nc2c(OCc3ccc(Cl)cc3Cl)cccn2c1N(C=O)Cc1ccc(OC)cc1,.,.,-3.7%,.,.,.
Cc1csc(NC(=O)c2ccc(OCC3CCCO3)cc2)n1 (configuration not stated),-7.0,13.5,-14.7%,-0.1,1.6,-59.0*
O=C(N/N=C/c1c[nH]c2ccccc12)c1cccc([N+](=O)[O-])c1,-12.9,0.7,1.1%,0.2,-7.9,-17.6
Cc1cc(Oc2nc3ccccn3c(=O)c2/C=C(\C#N)C(=O)NC2CCS(=O)(=O)C2)ccc1Cl (configuration not stated),-7.4,-1.0,?,1.0,-4.3,-30.0*
NS(=O)(=O)c1cccc(NC(=O)CSc2n[nH]c(-c3cccs3)n2)c1,-2.8,3.3,-1.3%,0.5,-5.6,-5.8
C/C(=N\Nc1ncnc2sc(C)c(C)c12)c1ccccn1,6.8,281.4*,5.3%,55.0*,14.8,6.3
Cc1ccccc1-c1ccc2ncnc(NCc3cccs3)c2c1,.,.,-1.6%,.,.,.
Cc1ccc2[nH]c3c(c2c1)CN(C(=O)CN1CCSCC1)CC3,-2.6,1.3,.,0.7,-7.7,-4.5
Cc1ccc2oc(=O)n(CCCOc3ccccc3)c2c1,-1.7,0.6,-2.3%,-1.8,-3.0,-12.9
O=Cc1ccccc1OCCOc1ccc([N+](=O)[O-])cc1,-6.9,2.4,3.5%,-2.1,-4.5,-30.7*
COc1cccc(CC2(CO)CCCN(Cc3c(C)cc(C)cc3-n3cccn3)C2)c1 (configuration not stated),-7.5,4.0,-3.9%,0.3,-11.4,-36.5*
CCCCn1nnnc1SCC(=O)NCc1ccco1,-10.7,2.5,-7.5%,0.2,-7.4,-33.0*
O=C(Nc1ccc(Cl)c(Cl)c1)Nc1ccccc1O,-4.0,21.1,1.8%,3.2,7.3,-37.3*
Cc1ccc(S(=O)(=O)N2CCN(c3ncnc4sccc34)CC2)cc1C,-6.1,8.5,-1.5%,0.3,0.9,-15.1
O=C(NC(=S)NCc1nc2ccccc2[nH]1)c1ccccc1F,-3.5,2.5,-2.5%,-0.9,-2.0,-24.0
Cc1cc(C)cc(N(CCC(=O)O)S(=O)(=O)c2ccc(Cl)cc2)c1,-2.3,2.8,-0.5%,0.3,-4.2,-10.7
Cc1cc(/C=C(\C#N)C(=O)OCC(=O)NC(=O)NC(C)(C)C)c(C)n1CCC(C)C,-3.8,-1.6,3.7%,0.6,-6.0,-50.7*
COc1cc(C2CC(=O)c3cnc(NC(=O)COc4ccccc4)nc3C2)cc(OC)c1OC (configuration not stated),-3.2,1.7,-2.3%,-1.1,-1.8,-30.0*
O=C(Nc1ccc(/C=C/c2nc3ccccc3o2)cc1)c1c(F)cccc1F,-10.2,8.4,-6.3%,1.9,3.9,-41.9*
COc1cc(C2Nc3ccccc3C(=O)N2NS(C)(=O)=O)ccc1O (configuration not stated),-5.4,1.2,-4.2%,0.3,2.3,5.1
O=C(CN1CCN(c2ccccc2O)CC1)Nc1ccccc1C(=O)NCCc1ccccc1,4.8,-0.2,-5.3%,-0.4,10.1,-41.0*
Cc1csc(NC(=O)CSc2ncnc3ccccc23)n1,-3.0,5.7,-3.7%,-0.4,-2.8,5.3
SMILES,D1 PAM,D1 agonist,GRP78 ERSR act,TRHR ag,TRHR enhancer,D1 antag
COC(=O)c1cc(Cl)cc(Cl)c1OS(=O)(=O)N(C)C,6.7,1.3,-0.8%,0.5,-0.5,-30.2*
Cc1cccc(C)c1NC(=O)COC(=O)Cc1ccsc1,-5.6,2.7,0.3%,0.3,0.3,9.8
COc1cc2c(c(OCC(=O)NC(C)C)c1)C(=O)O[C@@H](C)CCCC(=O)CCCCC2,-7.1,0.5,-1.8%,0.8,0.3,-33.1*
C=CCSc1nnc(CC(OC)OC)n1-c1ccccc1,0.2,7.9,-1.9%,-0.8,5.8,-36.7*
Cc1ccc(S(=O)(=O)NC(=O)C2CCCCC2)cc1,4.7,3.4,-2.6%,0.9,-1.4,-36.1*
CC(C)C(=O)Nc1c(C(=O)N2CCN(c3ncccn3)CC2)oc2ccccc12,-7.8,0.0,6.3%,0.0,-7.3,-33.6*
CCc1nn(CC(=O)NCCCN2CCOCC2)c(=O)c2cc3cc(F)ccc3n12,-12.5,-0.4,-2.7%,-0.2,-2.2,-73.7*
Cc1ccc(CCNC(=O)CN(c2ccc(C)cc2)S(=O)(=O)c2c(C)noc2C)cc1,-0.5,1.3,-4.9%,0.0,-7.5,-1.4
COc1cc2c(cc1CNC[C@H]1O[C@@H](n3cc(C)c(=O)[nH]c3=O)C[C@@H]1O)OCO2,.,.,-1.4%,.,.,.
COc1ccc(C(C)=O)cc1Cn1c(C)c(C(=O)NCc2cccc(C)c2)sc1=O,.,.,1.1%,.,.,.
Clc1ccsc1-c1ccnc(-n2cccc2)n1,1.4,5.6,13.2%,-0.9,2.6,12.2
COC(=O)C1CCN(C(=O)COC(=O)c2ccc(=O)n(Cc3ccccc3)n2)CC1,4.5,3.0,-3.1%,0.1,1.4,3.7
CC1=NN(C(N)=S)C(=O)C1N=Nc1ccccc1C(=O)O (configuration not stated),4.6,2.2,-1.1%,0.6,-2.7,-4.2
CC(C)N1C[C@@]23C=C[C@@H](O2)C(C(=O)OCc2ccccc2)[C@H]3C1=O (some centres not stated),-1.8,2.1,0.2%,0.2,-0.7,-2.2
CCCCn1c(CN2CCN(c3cccc(Cl)c3)CC2)nc2c1c(=O)n(C)c(=O)n2C,19.4,5.7,-5.1%,-0.1,7.8,-31.4*
CCOc1c(Cl)cc(CNc2ccc(S(N)(=O)=O)cc2)cc1OC,-8.0,20.4,-2.1%,-1.0,-2.8,-41.4*
CCOC(=O)Cn1c2ccc(OC)cc2c2nc3ccccc3nc21,-1.2,0.1,-3.6%,0.6,13.0,11.0
